A short description of test [1]: E. coli DRC41 culture turbidity changes, primary screen, E. coli filamentation inducer project, strain DRC41, OD650, 48 h (AID 1152).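 Further: E. coli MC1000 strain DRC41 lacking acrAB efflux pump and sulA.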 Particulars: E. coli DRC41 (acrAB sulA), higher = more signal, called active from +8 up or from −8 down.
Test [2] is described as follows: small-molecule binders of probe aLefty1, primary screen, biochemical, small-molecule microarray, 635/667 nm fluorescence (AID 1153).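 Further: score merges spot fluorescence with signal-to-noise ratio from the scanned slide images.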 Particulars: higher = more signal.
Test [3] in a line: PSAC antagonists in infected red cells, primary screen, cell-based, P. falciparum Indochina, OD700, 1 h (AID 1154). Particulars: P. falciparum Indochina infected RBC osmotic lysis, higher = more signal, called active from +8 up or from −8 down.
The nature of test [4]: PSAC antagonists in infected red cells, primary screen, cell-based, P. falciparum Indochina, OD700, 2 h (AID 1155).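 Further: lysis reports solute entry through the parasite surface anion channel PSAC; channel blockers reduce lysis of infected cells.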 Particulars: P. falciparum Indochina infected erythrocytes, osmotic lysis OD700; higher = more signal, called active from +8 up or from −8 down.
The nature of test [5]: osmotic lysis modulators in infected erythrocytes, primary screen, PSAC antagonist project, cell-based, P. falciparum Indochina, OD700, 3 h (AID 1156). Particulars: higher = more signal, called active from +8 up or from −8 down.
Test [6] is described as follows: PSAC antagonists in infected red cells, primary screen, cell-based, P. falciparum Indochina, OD700, 18 h (AID 1157). Particulars: P. falciparum Indochina infected erythrocytes, osmotic lysis OD700, 18 h; higher = more signal, called active from +8 up or from −8 down.
Test [7] is described as follows: modulators of S6 phosphorylation in cells, primary screen, cell-based, A549, cytoblot, luminescence, serum-stimulated (AID 1158).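 Further: serum-stimulated A549 lung adenocarcinoma cells; signal is phosphorylated S6 detected by cytoblot immunostaining with HRP secondary.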 Particulars: A549 phospho-S6 cytoblot, 5 h, higher = more signal.
Test [8] has as its target NADPH oxidase 2 (Homo sapiens) (UniProt P04839). As to the kind of experiment: NOX2-dependent H2O2 signal modulators, primary screen, NOX inhibitor project, cell-based, HEK293-NOX2, PMA-stimulated, Amplex Red fluorescence (AID 1159). Further: test concentration not given here. Particulars: 45 min, higher = more signal, called active from +8 up or from −8 down.
Test [9] concerns the target NADPH oxidase 4 (Homo sapiens) (UniProt Q9NPH5). As to the kind of experiment: NOX4-dependent H2O2 signal modulators, primary screen, NOX inhibitor project, cell-based, HEK293-NOX4, tetracycline-induced, Amplex Red fluorescence (AID 1160). Particulars: 45 min, higher = more signal, called active from +8 up or from −8 down.
Test [10] addresses NADPH oxidase 5 (Homo sapiens) (UniProt Q96PH1). The experiment in a line: NOX5-dependent H2O2 signal modulators, primary screen, NOX inhibitor project, cell-based, HEK293-NOX5, Amplex Red fluorescence (AID 1161). Particulars: HEK293-NOX5, ionomycin, 45 min, higher = more signal.

The structures appear in SMILES notation. Calls of active or inactive are those of the source.

This is an account of results in PubChem BioAssay.

Chain of NADPH oxidase 4 (Homo sapiens) (Q9NPH5 whole entry, looked up): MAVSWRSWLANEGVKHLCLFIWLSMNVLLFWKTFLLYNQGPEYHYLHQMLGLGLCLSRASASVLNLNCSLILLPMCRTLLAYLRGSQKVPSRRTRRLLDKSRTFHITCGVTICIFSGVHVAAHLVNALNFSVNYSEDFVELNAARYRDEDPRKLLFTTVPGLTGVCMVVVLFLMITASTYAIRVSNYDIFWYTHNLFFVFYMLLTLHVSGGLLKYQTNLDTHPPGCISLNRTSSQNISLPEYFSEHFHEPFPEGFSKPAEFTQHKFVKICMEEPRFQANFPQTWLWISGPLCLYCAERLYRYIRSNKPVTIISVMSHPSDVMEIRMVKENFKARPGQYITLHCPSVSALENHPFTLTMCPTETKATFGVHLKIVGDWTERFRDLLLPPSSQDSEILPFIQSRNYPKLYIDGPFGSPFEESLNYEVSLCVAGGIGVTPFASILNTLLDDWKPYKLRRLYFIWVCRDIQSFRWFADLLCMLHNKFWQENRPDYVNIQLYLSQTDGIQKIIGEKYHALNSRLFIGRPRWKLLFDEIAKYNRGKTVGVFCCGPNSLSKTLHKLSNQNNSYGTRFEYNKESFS
Chain of NADPH oxidase 5 (Homo sapiens) (Q96PH1 whole entry, looked up): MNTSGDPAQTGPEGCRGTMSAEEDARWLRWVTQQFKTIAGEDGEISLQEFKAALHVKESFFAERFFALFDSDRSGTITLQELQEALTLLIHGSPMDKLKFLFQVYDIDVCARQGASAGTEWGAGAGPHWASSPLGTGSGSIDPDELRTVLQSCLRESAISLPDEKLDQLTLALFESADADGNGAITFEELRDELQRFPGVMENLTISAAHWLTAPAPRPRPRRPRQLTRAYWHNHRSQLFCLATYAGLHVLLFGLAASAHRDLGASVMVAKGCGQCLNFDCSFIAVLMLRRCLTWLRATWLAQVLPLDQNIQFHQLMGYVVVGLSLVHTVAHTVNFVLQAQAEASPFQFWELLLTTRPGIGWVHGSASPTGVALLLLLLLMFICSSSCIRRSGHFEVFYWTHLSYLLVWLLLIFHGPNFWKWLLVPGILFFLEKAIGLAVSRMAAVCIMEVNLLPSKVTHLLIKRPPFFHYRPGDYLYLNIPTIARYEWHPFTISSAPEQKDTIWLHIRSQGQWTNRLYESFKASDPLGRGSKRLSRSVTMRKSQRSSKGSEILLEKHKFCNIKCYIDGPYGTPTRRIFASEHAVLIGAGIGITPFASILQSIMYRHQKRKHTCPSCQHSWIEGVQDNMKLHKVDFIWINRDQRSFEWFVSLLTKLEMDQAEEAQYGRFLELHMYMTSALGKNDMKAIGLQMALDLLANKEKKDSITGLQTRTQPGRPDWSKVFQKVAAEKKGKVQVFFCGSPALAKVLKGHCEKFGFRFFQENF
Chain of NADPH oxidase 2 (Homo sapiens) (P04839 whole entry, looked up): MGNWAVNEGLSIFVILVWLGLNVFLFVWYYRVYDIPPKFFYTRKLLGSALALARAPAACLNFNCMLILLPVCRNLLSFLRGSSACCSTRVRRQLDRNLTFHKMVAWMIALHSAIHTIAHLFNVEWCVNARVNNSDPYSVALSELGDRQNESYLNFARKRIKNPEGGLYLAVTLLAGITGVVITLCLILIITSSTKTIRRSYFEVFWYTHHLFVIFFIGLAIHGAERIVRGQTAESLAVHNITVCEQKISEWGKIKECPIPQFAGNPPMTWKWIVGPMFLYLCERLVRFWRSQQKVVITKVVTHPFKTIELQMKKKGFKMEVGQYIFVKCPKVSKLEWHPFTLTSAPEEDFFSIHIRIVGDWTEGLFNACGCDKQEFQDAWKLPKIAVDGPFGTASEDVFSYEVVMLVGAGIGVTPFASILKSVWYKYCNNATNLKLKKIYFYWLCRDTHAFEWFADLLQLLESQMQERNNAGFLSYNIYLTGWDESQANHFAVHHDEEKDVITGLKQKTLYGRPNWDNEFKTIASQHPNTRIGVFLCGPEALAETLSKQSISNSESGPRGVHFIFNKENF

In the case of `CC(C)N1CC=CC23O[C@@H]4C=CCCOC(=O)C4[C@H]2C(=O)N(CCO)[C@@H]3C1=O` (stereo not given in full), the z-score in test [1] is 2.1 (inactive); in test [3], 0.326 (inactive); in test [4], 0.568 (inactive); in test [5], 1.03 (inactive); in test [6] it was 0.406 (inactive); in [7] it was 0.468. Further, the results for the z-score in test [8], in test [9] and in test [10] were 1.37 (inactive), 0.509 (inactive) and 1.54, respectively. In addition, the composite z-score in test [2] was -0.357.

On to `C=C(CCCC)/C(=C/C[C@@H](OC(=O)c1ccncc1)c1cccc(OCCO)c1)c1cnc2ccccc2c1`, for which the z-score was 0.0513 (inactive) in [1]; 19.1 (active) in test [3]; 3.53 (inactive) in [4]; 0.902 (inactive) in test [5]; 1.12 (inactive) in test [6]; 0.462 in test [7]. In addition, the z-score in [8] was -1.21 (inactive); in [9] it was -0.36 (inactive); in test [10], -0.509. Besides, the composite z-score in [2] came out at 0.284.

Turning to `COC(=O)[C@@]1(Cc2ccccc2)[C@H]2c3cc(C(=O)N4CCCC4)n(Cc4ccsc4Br)c3C[C@H]2CN1C(=O)c1ccccc1`, the z-score in test [1] is -1.82 (inactive); in test [3], 7 (inactive); in test [4], 1.07 (inactive); in test [5], 1.04 (inactive); in test [6], 1.03 (inactive); in [7], -0.215. Moreover, the z-score is 0.0188 (inactive) in test [8], 0.707 (inactive) in test [9] and -2.92 in test [10]. The composite z-score in test [2] was determined as 0.451.

On to `C=CCC(OC(C)=O)[C@@H]1[C@@H](N(Cc2cc3ccccc3o2)C(=O)Cc2ccc(F)cc2)c2cc(OCCCO)ccc2N1C(=O)c1ccc2ccccc2n1` (stereo not given in full), for which the z-score in [1] was -0.548 (inactive); in test [3], 1.05 (inactive); in test [4], 0.213 (inactive); in test [5] it was -0.627 (inactive); in [6], -0.0096 (inactive); in test [7], -0.53. The z-score is 0.259 (inactive) in [8], 0.642 (inactive) in test [9] and 1.28 in [10]. In addition, the composite z-score in [2] is -0.0984.

In the case of `O=C(N1CCCCC1)[C@@]1(Cc2ccccc2)COC(c2ccc(OCCCO)cc2)=N1`, the z-score is 0.436 (inactive) in test [1]; 20.9 (active) in test [3]; 3.44 (inactive) in test [4]; 1.32 (inactive) in test [5]; 0.42 (inactive) in test [6]; -0.666 in test [7]. Besides, the z-score is -4.59 (inactive) in test [8], -0.936 (inactive) in [9] and -2.26 in [10]. For the same molecule, the composite z-score in [2] was 0.461.

Regarding `COC(=O)C1(Cc2ccccc2)C=C2C(=C(C(C)C)C(=O)C2C)CN1` (stereo not given), the z-score in test [1] is -1.72 (inactive); in [3], 2.03 (inactive); in test [4], 0.326 (inactive); in test [5] it was 1.42 (inactive); in test [6] it was 0.592 (inactive); in test [7], 0.128. The z-score in test [8] is -0.862 (inactive); in [9], -5.34 (inactive); in test [10], -4.04. Besides, the composite z-score in test [2] turned out to be 0.276.

Turning to `CC(C)C(=C=CC[C@H](O)c1ccc(OCCO)cc1)C[C@H](O)c1cc(Cl)cc(Cl)c1O`, the z-score in test [1] was 0.049 (inactive); in [3], 19.4 (active); in test [4] it was 3.7 (inactive); in test [5] it was 1.44 (inactive); in test [6] it was 1.24 (inactive); in test [7], -0.173. The z-score in [8] was 0.532 (inactive); in test [9], -0.473 (inactive); in test [10], -1.36. The composite z-score in test [2] was determined as 0.121.

For the molecule `C=C(/C=C/CNS(=O)(=O)c1ccc(C)cc1)[C@H](O)[C@H]1CCCN1S(=O)(=O)c1ccccc1[N+](=O)[O-]`, the z-score in test [1] is 0.611 (inactive); in test [3], 11.5 (active); in test [4], 1.43 (inactive); in [5], 0.643 (inactive); in [6], 0.647 (inactive); in [7], 0.229. Further, the z-score is -0.358 (inactive) in test [8], -1.6 (inactive) in [9] and -1.6 in test [10]. In addition, in test [2], the composite z-score is -0.185.

Regarding `CC(C)(C)N1CC=CC23O[C@@H]4C=CCOC(=O)[C@@H]4[C@H]2C(=O)N(CCCO)[C@@H]3C1=O` (stereo not given in full), the z-score in [1] is 0.799 (inactive); in test [3] it was -0.103 (inactive); in test [4], -0.831 (inactive); in [5], 0.858 (inactive); in test [6], -1.53 (inactive); in [7], 0.364. The z-score in test [8] was -0.693 (inactive); in test [9], -0.00336 (inactive); in test [10], -1.09. This molecule also returned a composite z-score in test [2] of -0.429.

Take `COC(=O)[C@@]1(Cc2ccc(OC)cc2)[C@H]2c3cc(C(=O)N(C)C)n(CCc4c[nH]c5ccc(O)cc45)c3C[C@H]2CN1C(=O)c1ccccc1`: the z-score is -1.58 (inactive) in test [1]; 4.25 (inactive) in test [3]; 1.25 (inactive) in test [4]; 0.396 (inactive) in test [5]; 1.23 (inactive) in test [6]; 0.092 in test [7]. The z-score is 0.689 (inactive) in [8], 0.0624 (inactive) in [9] and 1.14 in test [10]. The same molecule showed a composite z-score in test [2] of 0.825.

In the case of `O=C(CS)NCCCCCCNC(=O)[C@@H]1C[C@@H]2C(=O)N3CCC[C@H]3C(=O)N2[C@@H]1c1cccc(OCCO)c1`, the z-score is 1.89 (inactive) in [1]; 2.94 (inactive) in [3]; -0.677 (inactive) in test [4]; 1.94 (inactive) in test [5]; -1.78 (inactive) in test [6]; 2.09 in test [7]. Besides, the z-score in test [8] was 1.17 (inactive); in test [9], 0.87 (inactive); in test [10] it was 0.222. In test [2], this molecule came in with a composite z-score of 0.113.

Consider `CC(=O)n1cc(C(O)C2C=CC3C(=O)N(c4ccccc4)C(=O)C3N2Nc2ccccc2)c2ccccc21` (stereo not given), for which the z-score is -1.45 (inactive) in [1]; 20.1 (active) in test [3]; 2.76 (inactive) in test [4]; 1.12 (inactive) in test [5]; -0.568 (inactive) in test [6]; 1.32 in test [7]. Further, the values for the z-score in [8], in test [9] and in test [10] were -3.07 (inactive), -4.86 (inactive) and -4.68, respectively. This molecule returned a composite z-score in test [2] of 0.681.

Take `COCCCNC(=O)[C@@]1(Sc2ccc(C)cc2)CC(=O)N(C2Cc3ccccc3C2)[C@@H]1c1ccc(CO)cc1I`: the z-score was -0.713 (inactive) in test [1]; 4.51 (inactive) in [3]; 0.427 (inactive) in test [4]; -0.23 (inactive) in test [5]; -0.0133 (inactive) in test [6]; 0.224 in [7]. Further, the z-score is 2.2 (inactive) in test [8], -1.15 (inactive) in test [9] and 1.23 in test [10]. The same molecule came in with a composite z-score in test [2] of -0.0366.
